Consider 63 compounds from publication PMC9574860, “Chemical Toolkit for PARK7: Potent, Selective, and High-Throughput” (Journal of Medicinal Chemistry, 2022).

Among all 7,900 compounds or so, about 400 (5.1%) showed an effect of 50% or more. What follows is part of a selection rich in strong results, with near analogues and random picks from the rest.

Chain of Parkinson's disease protein 7 (PARK7/DJ1) (Q99497 whole entry, looked up, the tested form may be a part): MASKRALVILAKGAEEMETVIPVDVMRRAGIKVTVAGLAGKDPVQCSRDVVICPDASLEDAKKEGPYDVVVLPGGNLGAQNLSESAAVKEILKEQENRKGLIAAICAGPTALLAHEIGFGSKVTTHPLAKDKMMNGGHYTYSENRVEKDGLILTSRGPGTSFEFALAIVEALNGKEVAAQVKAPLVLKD

The target in this experiment is Parkinson's disease protein 7 (PARK7/DJ1) (human, UniProt Q99497). Nature of the experiment: primary screen, percent inhibition; read as competition with a fluorescent probe by fluorescence polarization; higher = more effect of the substance. To be noted: 100 µM. How it is done:
The screen was conducted using the conditions as described above in 1536-well plates (Corning 3724) with a reaction volume of 8 μL per well. The compound library containing 7887 covalent fragments was purchased at Enamine Ltd. and received as 100 mM DMSO stocks in 384 well LDV Echo plates (Labcyte LP-0200). Stock solutions of 0.26 μM PARK7 and 80 nM JYQ-107 were prepared. Using a Labcyte Echo550 acoustic dispenser, 8 nL of the DMSO stock solution of the library compounds was transferred from the source plates into the empty 1536-well screening plates to obtain a 100 μM final compound concentration. Next, PARK7 (6 μL, final concentration 0.2 μM) was dispensed using a Biotek MultiflowFX liquid dispenser and incubated for 2 h, followed by dispensing the probe JYQ-107 (2 μL, final concentration 20 nM). After 2 h incubation, the FP signal was recorded on a BMG Labtech PHERAstar plate reader (λex/em 480/520 nm). The relative loss of FP signal compared with reference controls was used to calculate the remaining enzyme activity.
Turning to `Cc1ncsc1C=C(C#N)C(=O)NCCc1ccccc1`, the Inhibition % is listed as 6.72%.

As to `CC(c1ccccc1)C1CO1` (stereo not drawn), the Inhibition % stood at -0.54%.

On to `CN(C)C(=O)c1cccc(NC(=O)CCl)c1`, for which the Inhibition % is 12.2%.

For the compound `Cc1nc(NS(=O)(=O)c2ccc(S(=O)(=O)F)cc2)no1`, the Inhibition % is recorded as 22.7%.

Regarding `O=S(=O)(F)c1ccc(C(F)(F)F)cn1`, the Inhibition % turned out to be 6.36%.

As for `CN(CCC1CCOCC1)c1nc2ccccn2c1C#N`, the Inhibition % was 5.08%.

In the case of `C=CC(=O)N1CCC(N(C)C(=O)N(C)C)C1` (stereo not drawn), the Inhibition % is on record as 28.7%.

For the compound `CC1(C)OB(c2cncc(NS(=O)(=O)c3ccccc3)c2)OC1(C)C`, the Inhibition % came to 8.59%.

For the compound `C=CC(=O)Nc1ccc2nc(C(F)(F)F)oc2c1`, the Inhibition % is 20.1%.

For the compound `CC(NC(=O)CCl)c1cccs1` (stereo not drawn), the Inhibition % was found to be 9.37%.

In the case of `Cc1nc(C#N)c(NC(=O)CSCC2CCCCO2)o1` (stereo not drawn), the Inhibition % is listed as 12.5%.

With `N#CC(=Cc1ccc(O)c(O)c1)c1ccccn1`, the Inhibition % amounted to 3.18%.

On to `Cc1ccoc1C=C(C#N)C(=O)NCCc1ccccc1`, for which the Inhibition % is given as 0.974%.

As for `N#CC(=Cc1ccncc1)C(=O)Nc1cccc(Cl)c1`, the Inhibition % worked out at 10.5%.

Consider `COc1ccccc1C(=O)Nc1cccc(S(=O)(=O)F)c1`, for which the Inhibition % is recorded as 4.59%.

Take `O=C(CCl)c1ccc(F)c(C(=O)CCl)c1`: the Inhibition % is on record as 100%.

For the compound `CN1C(=O)Cc2cc(C(=O)CCl)ccc21`, the Inhibition % is on record as 83.4%.

As for `O=C(Nc1ccncc1)N1CCC(C2OCCO2)CC1`, the Inhibition % was found to be 9.17%.

Take `C=CC(=O)Nc1ccc(F)c(F)c1`: the Inhibition % is given as 7.82%.

For `O=c1[nH]c(-c2ccccc2)no1`, the Inhibition % stood at 34.7%.

In the case of `Cn1cc(C=C(C#N)C(=O)NCCc2ccccc2)cn1`, the Inhibition % amounted to 9.69%.

As for `CN(C(=O)CCl)c1ccccc1`, the Inhibition % was 79.7%.

As for `C=CC(=O)NCC1COC(=O)N1` (stereo not drawn), the Inhibition % came to 13.5%.

For `Cc1nc(C#N)[nH]c1C`, the Inhibition % was 3.54%.

With `C=CC(=O)NCC1CCCOC1c1ccc(C)cc1` (stereo not drawn), the Inhibition % came out at 9.55%.

On to `CC(CC(O)c1ccc(F)cc1)Nc1ccc(C#N)nc1` (stereo not drawn), for which the Inhibition % is 9.7%.

`CC1CC1C(=O)N1CCC(S(=O)(=O)F)C1` (stereo not drawn): the Inhibition % is 36.5%.

Consider `O=C1CCc2cc(OCCCl)ccc2N1`, for which the Inhibition % is listed as 6.21%.

With `CCN(CC)C(=O)Oc1ccc(N2CCCC2)cc1`, the Inhibition % is -3.98%.

On to `O=S(=O)(F)c1cccc(S(=O)(=O)Nc2cccnc2O)c1`, for which the Inhibition % was 99.4%.

As to `O=C1NC(=O)C(CCS(=O)(=O)F)N1` (stereo not drawn), the Inhibition % amounted to 97.6%.

For the compound `CCn1nc(C)c(C(=O)CCl)n1`, the Inhibition % worked out at 13.1%.

Turning to `O=S(=O)(F)c1ccc2cnccc2c1`, the Inhibition % came to 86.1%.

Consider `c1ccc(OCC2CO2)cc1` (stereo not drawn), for which the Inhibition % is reported as 9.6%.

Regarding `C=CC(=O)NC1CCc2cn(C(C)C)nc2C1` (stereo not drawn), the Inhibition % is given as 11.9%.

`C=CC(=O)NC1CSC1(C)C` (stereo not drawn): the Inhibition % came out at 6.84%.

Take `COc1ccc(C=C(C#N)C(N)=O)c(Cl)c1OC`: the Inhibition % is 3.63%.

As for `CN(Cc1cccc(F)c1)S(=O)(=O)F`, the Inhibition % came out at 8.98%.

Consider `O=S(=O)(F)Cc1ccccc1`, for which the Inhibition % is reported as 8.98%.

For the compound `O=C(c1cccs1)N1CCC(S(=O)(=O)F)CC1`, the Inhibition % came out at 10.8%.

With `C#CCN(c1cnc(C#N)cn1)C1CCCC1`, the Inhibition % is 1.73%.

With `CN(C)S(=O)(=O)c1ccc(NC(=O)CCl)cc1`, the Inhibition % amounted to 84.2%.

As to `O=C(CCl)NCCc1ccc2c(c1)OCCO2`, the Inhibition % is recorded as 47.9%.

With `OC1(C2CO2)CCOCC1` (stereo not drawn), the Inhibition % was 7.63%.

For the compound `CC1(C)OB(c2cc(-c3ccccc3)co2)OC1(C)C`, the Inhibition % worked out at 85.9%.

For the compound `Cc1noc(C)c1Cn1c(-c2ccccn2)noc1=O`, the Inhibition % is 0.962%.

As for `CNC(=O)Oc1noc(C)c1C`, the Inhibition % is 84.8%.

For `Cc1ccoc1C(=O)Nc1cccc(S(=O)(=O)F)c1`, the Inhibition % turned out to be 7.02%.

Turning to `O=C(NCC1CCC(O)C1)c1cc(B(O)O)ccc1F` (stereo not drawn), the Inhibition % worked out at 1.49%.

For the compound `CN(CC12CC3CC(CC(C3)C1)C2)C(=O)CCl`, the Inhibition % is 9.71%.

Take `Nc1ccc(NC(=O)Oc2ccccc2)cc1`: the Inhibition % is listed as 11.2%.

Take `N#CN(Cc1ccc(C(N)=O)cc1)c1ccc(F)cc1`: the Inhibition % was found to be 3.09%.

For `Clc1ccc(Cl)c(OCC2CO2)c1` (stereo not drawn), the Inhibition % is on record as 5.37%.

Consider `C=CC(=O)N1CCc2nc(-c3ccccc3)sc2C1`, for which the Inhibition % worked out at 16.7%.

`CN(c1ccccc1)S(=O)(=O)c1ccccc1S(=O)(=O)F`: the Inhibition % is recorded as 96.6%.

As for `Cc1cc(C(=O)CCl)c(F)cc1F`, the Inhibition % stood at 5.96%.

Take `CCN(Cc1ccc2c(c1)OCCO2)C(=O)CCl`: the Inhibition % was 17.9%.

As to `N#Cc1nccn1Cc1cc(F)cc(F)c1`, the Inhibition % is given as 5.08%.

For the compound `C=CC(=O)N1CCOc2ccc(F)cc2C1`, the Inhibition % was 11.2%.

As for `O=C(CCl)Nc1ccc2ccccc2c1`, the Inhibition % turned out to be 55.8%.

For `O=C(CCl)NCCOc1cccc(Cl)c1`, the Inhibition % turned out to be 17.8%.

Turning to `O=C(CCl)N1CCOC1=O`, the Inhibition % turned out to be 31.6%.

On to `CS(=O)(=O)N1CCCc2cc(C(=O)CCl)ccc21`, for which the Inhibition % was found to be 76.4%.
